Test results from PubChem BioAssay (Tox21).
Several values for one entry are separate records, joined by “and”; a condition that tells them apart may be missing. Identical values can stand only once. Inconclusive results are not listed. A structure can be active in one record and inactive in another. Activity calls are given as the source filed them. Unless noted, calls come from the whole dose curve; as a rule, active = well fitted curve in the direction sought with a large enough effect in the repeat runs; inconclusive = weak or mixed curves; inactive = no such curve, though single readings can be large; an effect the other way counts as inactive or inconclusive.

Legend:
[1] = molecular target: Estrogen receptor beta (Homo sapiens) (UniProt Q92731); experiment: qHTS assay to identify small molecule agonists of the estrogen receptor beta (ER-beta) signaling pathway (AID 1259377; active = well fitted activation curve with a large enough effect in the signal ratio in the repeat runs, not every such curve was filed as active; the % refers to the signal ratio)
Chain of Estrogen receptor beta (Homo sapiens) (Q92731 whole entry, looked up): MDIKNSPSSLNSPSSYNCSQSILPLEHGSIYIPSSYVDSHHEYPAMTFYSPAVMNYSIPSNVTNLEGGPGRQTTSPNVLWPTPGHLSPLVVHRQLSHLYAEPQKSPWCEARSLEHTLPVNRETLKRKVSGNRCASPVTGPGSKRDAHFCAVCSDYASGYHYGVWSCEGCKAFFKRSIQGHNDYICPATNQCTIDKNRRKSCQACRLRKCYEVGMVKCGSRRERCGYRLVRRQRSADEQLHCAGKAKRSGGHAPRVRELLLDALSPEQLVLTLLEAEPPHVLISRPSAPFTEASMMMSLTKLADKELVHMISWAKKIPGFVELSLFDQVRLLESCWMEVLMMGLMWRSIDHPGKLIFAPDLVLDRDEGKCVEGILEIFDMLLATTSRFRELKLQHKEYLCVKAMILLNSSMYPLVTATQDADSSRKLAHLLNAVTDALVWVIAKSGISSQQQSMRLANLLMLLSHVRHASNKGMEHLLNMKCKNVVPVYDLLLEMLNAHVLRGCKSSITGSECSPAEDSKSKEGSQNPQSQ
How it was run: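 HEK293T ER-beta-UAS-bla; 2% charcoal-stripped FBS; cells pre-incubated 6 hr, compound 16 hr, 37C/5% CO2; LiveBLAzer B/G FRET substrate 2 h RT; fluorescence intensity read.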

[2] = molecular target: Estrogen receptor beta (Homo sapiens) (UniProt Q92731); experiment: qHTS assay to identify small molecule antagonists of the estrogen receptor beta (ER-beta) signaling pathway (AID 1259378; active = well fitted inhibition curve with a large enough effect in the signal ratio in the repeat runs, not every such curve was filed as active; the % refers to the signal ratio; note: potency is the fitted concentration of half-maximal effect)
How it was run: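 ER-beta-UAS-bla HEK293T (GripTite) cells in 2% charcoal-stripped FBS medium were preincubated 6 hr at 37C, dosed with compound, then stimulated with 1 nM E2 (final) for 16 hr; beta-lactamase reporter read by B/G FRET fluorescence after 2 hr substrate loading.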

[3] = qHTS assay to identify small molecule agonists of the androgen receptor (AR) signaling pathway in the presence of an antagonist - cell viability counter screen (AID 1259379); note: nearly all actives have a fitted effect of over 25% in size; note: potency is the fitted concentration of half-maximal effect
How it was run: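 MDA-kb2 human breast carcinoma cells (stable MMTV-luciferase, AR/GR responsive) were seeded 3,000 cells/well, pre-incubated 5 hr at 37C without CO2, then given 3.0uM nilutamide and compounds at 15 concentrations for 16 hr. Viability was read by CellTiter-Fluor fluorescence.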

[4] = qHTS assay to identify small molecule agonists of the estrogen receptor beta (ER-beta) signaling pathway - cell viability counter screen (AID 1259380); note: nearly all actives have a fitted effect of over 30% in size; note: potency is the fitted concentration of half-maximal effect
How it was run: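 ER-beta-UAS-bla HEK293T cells in medium with 2% charcoal-stripped FBS were preincubated 6 hr at 37C, dosed with compound in DMSO for 16 hr, then after the bla read, CellTiter-Glo was added for 30 min at room temperature; luminescence recorded.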

[5] = molecular target: Androgen receptor (Homo sapiens) (UniProt P10275); experiment: qHTS assay to identify small molecule agonists of the androgen receptor (AR) signaling pathway in the presence of an antagonist (AID 1259381; calls by dose curve; note: nearly all actives have a fitted effect of over 15% in size)
Chain of Androgen receptor (Homo sapiens) (P10275 whole entry, looked up): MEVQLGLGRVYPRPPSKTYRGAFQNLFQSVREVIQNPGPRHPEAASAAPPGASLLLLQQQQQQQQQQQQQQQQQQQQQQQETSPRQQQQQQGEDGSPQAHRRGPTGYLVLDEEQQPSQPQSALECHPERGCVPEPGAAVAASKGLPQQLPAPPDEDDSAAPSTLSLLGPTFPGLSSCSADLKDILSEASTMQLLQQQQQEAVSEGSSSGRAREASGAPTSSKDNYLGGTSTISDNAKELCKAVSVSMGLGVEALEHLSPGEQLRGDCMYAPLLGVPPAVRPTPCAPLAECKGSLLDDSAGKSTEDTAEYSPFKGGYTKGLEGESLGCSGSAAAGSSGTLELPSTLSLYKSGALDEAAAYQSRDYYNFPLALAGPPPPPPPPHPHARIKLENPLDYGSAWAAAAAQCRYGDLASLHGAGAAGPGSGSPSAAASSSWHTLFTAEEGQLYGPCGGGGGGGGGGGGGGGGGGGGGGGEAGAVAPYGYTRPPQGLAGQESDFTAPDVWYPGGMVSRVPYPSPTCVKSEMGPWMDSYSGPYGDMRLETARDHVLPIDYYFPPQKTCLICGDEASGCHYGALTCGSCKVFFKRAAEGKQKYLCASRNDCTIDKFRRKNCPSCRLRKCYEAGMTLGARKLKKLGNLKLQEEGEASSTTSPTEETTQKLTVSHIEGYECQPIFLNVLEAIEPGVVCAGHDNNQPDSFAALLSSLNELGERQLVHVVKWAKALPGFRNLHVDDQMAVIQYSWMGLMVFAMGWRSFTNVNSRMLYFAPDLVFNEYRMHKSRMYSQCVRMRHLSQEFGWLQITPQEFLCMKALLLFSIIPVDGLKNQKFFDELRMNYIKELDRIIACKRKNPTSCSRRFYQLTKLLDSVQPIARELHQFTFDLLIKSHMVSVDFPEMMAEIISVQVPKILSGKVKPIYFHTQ
How it was run: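 MDA-kb2 human breast carcinoma cells carrying an MMTV-luciferase reporter (AR- and GR-responsive) were treated with compounds at 15 concentrations plus 3.0uM final nilutamide for 16hr at 37C without CO2; luminescence was read after ONE-Glo addition.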

[6] = molecular target: Estrogen receptor (Homo sapiens) (UniProt P03372); experiment: qHTS assay to identify small molecule agonists of the estrogen receptor alpha (ER-alpha) signaling pathway in the presence of an antagonist (AID 1259383; calls by dose curve; note: top concentration of the series differs between compounds; nearly all actives have a fitted effect of over 15% in size)
Chain of Estrogen receptor (Homo sapiens) (P03372 whole entry, looked up): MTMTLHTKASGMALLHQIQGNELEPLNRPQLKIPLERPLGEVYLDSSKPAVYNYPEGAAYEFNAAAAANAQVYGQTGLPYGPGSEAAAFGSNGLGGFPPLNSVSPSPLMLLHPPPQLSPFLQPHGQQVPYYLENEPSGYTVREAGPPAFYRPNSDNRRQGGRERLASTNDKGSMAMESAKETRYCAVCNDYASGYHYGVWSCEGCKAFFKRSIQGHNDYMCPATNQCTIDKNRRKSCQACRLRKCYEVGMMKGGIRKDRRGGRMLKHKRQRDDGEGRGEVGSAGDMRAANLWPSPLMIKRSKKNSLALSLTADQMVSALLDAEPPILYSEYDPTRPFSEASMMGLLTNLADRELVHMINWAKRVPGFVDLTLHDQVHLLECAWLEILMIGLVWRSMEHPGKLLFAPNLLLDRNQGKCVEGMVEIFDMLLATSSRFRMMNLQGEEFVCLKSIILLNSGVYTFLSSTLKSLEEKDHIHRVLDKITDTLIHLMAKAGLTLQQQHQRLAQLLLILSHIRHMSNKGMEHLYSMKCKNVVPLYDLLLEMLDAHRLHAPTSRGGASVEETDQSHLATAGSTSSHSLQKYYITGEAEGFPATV
How it was run: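 VM7Luc4E2 cells (endogenous full-length ER-alpha, 4×ERE-luciferase) were precultured 5 days in phenol red-free medium with 10% charcoal-stripped FBS, given 10.0nM ICI-182,780 (final), then treated with compounds at 15 concentrations for 22hr at 37C; luminescence read with ONE-Glo.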

[7] = qHTS assay to identify small molecule agonists of the estrogen receptor alpha (ER-alpha) signaling pathway in the presence of an antagonist - cell viability counter screen (AID 1259386);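 note: cells exposed to compounds for 22 h at 37 °C before the viability read; nearly all actives have a fitted effect of over 30% in size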; note: potency is the fitted concentration of half-maximal effect
How it was run: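 VM7Luc4E2 cells (endogenous full-length ER-alpha, 4×ERE-luciferase) were held 5 days in phenol red-free medium with 10% charcoal-stripped FBS, plated, then given 10.0nM ICI-182,780 and compounds at 15 concentrations for 22hr at 37C; viability read by CellTiter-Fluor fluorescence.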

[8] = molecular target: Progesterone receptor (Homo sapiens) (UniProt P06401); experiment: qHTS assay to identify small molecule agonists of the progesterone receptor (PR) signaling pathway (AID 1346784; calls by dose curve; note: nearly all actives have a fitted effect of over 30% in size)
Chain of Progesterone receptor (Homo sapiens) (P06401 whole entry, looked up): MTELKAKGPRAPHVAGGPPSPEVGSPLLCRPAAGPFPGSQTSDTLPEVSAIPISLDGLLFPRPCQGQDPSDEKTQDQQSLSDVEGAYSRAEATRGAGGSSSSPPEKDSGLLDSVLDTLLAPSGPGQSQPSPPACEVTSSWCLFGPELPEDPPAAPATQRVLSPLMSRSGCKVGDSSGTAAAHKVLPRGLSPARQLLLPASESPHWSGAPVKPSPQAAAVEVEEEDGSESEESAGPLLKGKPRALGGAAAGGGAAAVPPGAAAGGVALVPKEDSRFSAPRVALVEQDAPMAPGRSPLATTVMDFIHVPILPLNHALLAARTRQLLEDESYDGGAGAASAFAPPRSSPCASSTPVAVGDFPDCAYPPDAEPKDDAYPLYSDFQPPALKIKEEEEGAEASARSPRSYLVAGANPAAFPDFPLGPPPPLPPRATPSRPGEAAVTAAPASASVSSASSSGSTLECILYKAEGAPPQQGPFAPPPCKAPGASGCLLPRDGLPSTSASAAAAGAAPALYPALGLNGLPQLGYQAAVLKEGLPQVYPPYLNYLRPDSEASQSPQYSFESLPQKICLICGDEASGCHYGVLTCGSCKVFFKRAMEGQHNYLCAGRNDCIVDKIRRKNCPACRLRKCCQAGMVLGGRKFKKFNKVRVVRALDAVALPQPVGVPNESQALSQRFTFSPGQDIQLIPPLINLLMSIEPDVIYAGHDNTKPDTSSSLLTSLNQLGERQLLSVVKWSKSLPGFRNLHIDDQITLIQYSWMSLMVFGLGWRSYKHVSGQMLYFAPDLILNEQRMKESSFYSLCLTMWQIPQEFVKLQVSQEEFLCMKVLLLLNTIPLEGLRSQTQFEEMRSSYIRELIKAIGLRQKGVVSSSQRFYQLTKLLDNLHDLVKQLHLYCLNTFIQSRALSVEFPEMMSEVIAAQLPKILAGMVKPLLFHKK
How it was run: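 Beta-lactamase reporter read-out: after 16 hr compound treatment at 37C and a further 2 hr at room temperature with LiveBLAzer B/G FRET substrate, fluorescence was measured in PR-UAS-bla HEK 293T cells grown in 2% charcoal-stripped serum.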

[9] = molecular target: Progesterone receptor (Homo sapiens) (UniProt P06401); experiment: qHTS assay to identify small molecule antagonists of the progesterone receptor (PR) signaling pathway (AID 1346795; active = well fitted inhibition curve with a large enough effect in the signal ratio in the repeat runs, not every such curve was filed as active; the % refers to the signal ratio; note: potency is the fitted concentration of half-maximal effect)
How it was run: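 Read-out is fluorescence from the LiveBLAzer B/G FRET substrate, cleaved by a UAS-controlled beta-lactamase in PR-UAS-bla HEK293T cells after 16 hr exposure to compound plus 1 nM promegestone (final), followed by 2 hr at room temperature.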

[10] = qHTS assay to identify small molecule antagonists of the progesterone receptor (PR) signaling pathway - cell viability counter screen (AID 1346798); note: nearly all actives have a fitted effect of over 50% in size; note: potency is the fitted concentration of half-maximal effect
How it was run: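 HEK293T PR-UAS-bla, 2% charcoal-stripped FBS; 4 hr pre-plate; cpd + R5020, 16 h 37C; LiveBLAzer read first; then CellTiter-Glo 30 min RT, luminescence.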

[11] = qHTS assay to identify small molecule agonists of the progesterone receptor (PR) signaling pathway - cell viability counter screen (AID 1346799; calls by dose curve; note: nearly all actives have a fitted effect of over 45% in size)
How it was run: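 Luminescence from CellTiter-Glo, added after the beta-lactamase FRET read in the same wells, gave cytotoxicity in PR-UAS-bla HEK293T cells treated with compounds for 16 hr at 37C.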

[12] = qHTS assay to identify small molecule antagonists of the TGF-beta/Smad signaling pathway - cell viability counter screen (AID 1346824); note: nearly all actives have a fitted effect of over 50% in size; note: potency is the fitted concentration of half-maximal effect
How it was run: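 SBE-bla HEK 293T cells were plated overnight at 37 C, then given compounds in DMSO plus TGF-beta1 (added as 0.25 ng/mL solution) for 5 hr. After the bla read, CellTiter-Glo was added to the same wells and luminescence read after 30 min at room temperature.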

[13] = qHTS assay to identify small molecule agonists of the TGF-beta/Smad signaling pathway (AID 1346859; active = well fitted activation curve with a large enough effect in the signal ratio in the repeat runs, not every such curve was filed as active; the % refers to the signal ratio; note: series mostly up to about 77 µM)
How it was run: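 SBE-bla HEK 293T, 4,000 cells/well, plated o/n; cpd in DMSO, 5 hr, 37 C/5% CO2; B/G FRET substrate 2 hr RT; ex 405, em 460/530 nm.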

[14] = molecular target: Thyrotropin-releasing hormone receptor (Homo sapiens) (UniProt P34981); experiment: qHTS assay to identify small molecule antagonists of the thyrotropin-releasing hormone receptor (TRHR) signaling pathway (AID 1346877; active = well fitted inhibition curve with a large enough effect in the repeat runs, not every such curve was filed as active; note: series mostly up to about 51 µM)
Chain of Thyrotropin-releasing hormone receptor (Homo sapiens) (P34981 whole entry, looked up): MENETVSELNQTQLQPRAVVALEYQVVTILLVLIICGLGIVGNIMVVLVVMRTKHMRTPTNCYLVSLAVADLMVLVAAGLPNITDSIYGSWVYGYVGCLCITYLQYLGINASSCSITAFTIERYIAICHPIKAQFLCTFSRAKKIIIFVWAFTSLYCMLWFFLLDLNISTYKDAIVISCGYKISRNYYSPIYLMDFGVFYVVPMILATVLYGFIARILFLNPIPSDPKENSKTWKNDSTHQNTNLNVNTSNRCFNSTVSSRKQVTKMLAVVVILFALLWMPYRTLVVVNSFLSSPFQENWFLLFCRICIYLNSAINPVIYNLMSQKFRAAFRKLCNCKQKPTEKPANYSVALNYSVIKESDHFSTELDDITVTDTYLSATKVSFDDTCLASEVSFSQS
How it was run: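 TRHR-expressing HEK293 cells were seeded, cultured 18 h at 37 °C, then loaded with calcium dye for 2 h. Compounds were pre-incubated 5 min at room temperature before 1 nM TRH (final) was added, and kinetic fluorescence was recorded for 3 min.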

[15] = molecular target: Thyrotropin-releasing hormone receptor (Homo sapiens) (UniProt P34981); experiment: qHTS assay to identify small molecule agonists of the thyrotropin-releasing hormone receptor (TRHR) signaling pathway (AID 1346891; calls by dose curve; note: series mostly up to about 58 µM)
How it was run: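 Intracellular calcium rise, read as fluorescence every second for 3 min, served as the agonist signal in dye-loaded HEK293 cells expressing TRHR; each compound ran at 15 concentrations in triplicate.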

[16] = Human pregnane X receptor (PXR) small molecule agonists, qHTS cell viability counter screen (AID 1346977); note: nearly all actives have a fitted effect of over 50% in size; note: potency is the fitted concentration of half-maximal effect
How it was run: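 PXR-Luc HepG2, 2,000 cells/well, 5% charcoal-stripped FBS; 5hr settle; cpd 24hr, 37C/5% CO2; CellTiter-Fluor at 23hr, read 1hr later (fluorescence).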

[17] = qHTS assay to identify small molecule antagonists of the estrogen receptor beta (ER-beta) signaling pathway - cell viability counter screen (AID 1259382); note: nearly all actives have a fitted effect of over 55% in size; note: potency is the fitted concentration of half-maximal effect
How it was run: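 ER-beta-UAS-bla HEK293T cells (2,000/well, 2% charcoal-stripped FBS) were pre-incubated 6 hr at 37C, then given compound plus 1nM final 17-beta-estradiol for 16 hr. Viability was read in the same wells by CellTiter-Glo luminescence after 30 min at room temperature.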

[18] = qHTS assay to identify small molecule agonists or antagonists of the thyroid stimulating hormone receptor (TSHR) signaling pathway - wild type cell line counter screen (AID 1259384; calls by dose curve)
How it was run: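 Wild-type HEK293 cells were plated 18 h at 37 C/5% CO2, pin-dosed with compound plus Ro20-1724 medium, held 30 min at room temperature, then given cAMP-d2 and anti-cAMP-cryptate; fluorescence was read after 1 h. Fifteen concentrations, triplicate.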

[19] = molecular target: Thyrotropin receptor (Homo sapiens) (UniProt P16473); experiment: qHTS assay to identify small molecule antagonists of the thyroid stimulating hormone receptor (TSHR) signaling pathway (AID 1259385; calls by dose curve; note: nearly all actives have a fitted effect of over 20% in size)
Chain of Thyrotropin receptor (Homo sapiens) (P16473 whole entry, looked up): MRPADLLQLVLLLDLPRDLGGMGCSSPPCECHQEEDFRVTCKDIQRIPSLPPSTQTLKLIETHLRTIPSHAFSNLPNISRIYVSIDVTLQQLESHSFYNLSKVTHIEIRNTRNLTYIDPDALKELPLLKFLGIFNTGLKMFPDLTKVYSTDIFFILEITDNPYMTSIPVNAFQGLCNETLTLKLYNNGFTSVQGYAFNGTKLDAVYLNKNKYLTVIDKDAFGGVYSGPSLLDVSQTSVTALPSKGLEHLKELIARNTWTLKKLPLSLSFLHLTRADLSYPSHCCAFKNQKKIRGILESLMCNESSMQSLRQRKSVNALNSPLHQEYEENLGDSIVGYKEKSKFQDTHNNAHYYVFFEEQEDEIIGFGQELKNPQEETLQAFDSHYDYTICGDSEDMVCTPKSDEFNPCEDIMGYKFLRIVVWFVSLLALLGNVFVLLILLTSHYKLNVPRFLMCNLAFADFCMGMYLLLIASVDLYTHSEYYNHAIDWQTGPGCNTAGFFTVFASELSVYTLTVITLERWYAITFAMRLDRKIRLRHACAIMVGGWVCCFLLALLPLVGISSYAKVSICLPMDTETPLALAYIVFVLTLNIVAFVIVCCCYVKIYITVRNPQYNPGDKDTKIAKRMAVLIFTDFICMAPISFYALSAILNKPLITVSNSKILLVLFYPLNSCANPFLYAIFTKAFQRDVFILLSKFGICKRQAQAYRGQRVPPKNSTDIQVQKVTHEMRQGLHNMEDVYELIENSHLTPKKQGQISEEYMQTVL
How it was run: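 TSHR-HEK293 cells were plated and held 18 h at 37C/5% CO2, then given compound plus Ro20-1724 and stimulated with TSH at 1.5 ng/mL final. After 30 min at room temperature, cAMP was detected with cAMP-d2/anti-cAMP-cryptate (1 h) by fluorescence.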

[20] = qHTS assay to identify small molecule agonists of the TGF-beta/Smad signaling pathway - cell viability counter screen (AID 1346829); note: nearly all actives have a fitted effect of over 45% in size; note: potency is the fitted concentration of half-maximal effect
How it was run: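 CellTiter-Glo luminescence readout; SBE-bla HEK 293T cells, overnight plating, compound 5 hr at 37 C/5% CO2, then bla substrate 2 hr RT, then CellTiter-Glo 30 min RT.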

Measured: Potency

N#CCCO
not listed: [17] | [18] | [19] | [20]
inactive: all other assays above

C[As+](C)(C)CC(=O)[O-]
not listed: [9]
inactive: all other assays above

CCc1ccccc1C
not listed: [9] | [14] | [15]
inactive: all other assays above

COc1ccc(OC)c(CC(C)N)c1 (stereo unspecified)
not listed: [5]
inactive: all other assays above

O=c1[nH]c2ccccc2n1C1CCN(CCCC(c2ccc(F)cc2)c2ccc(F)cc2)CC1
active: [2] 17.2 µM | [3] 24.3 µM | [4] 27.3 µM and 21.1 µM | [17] 30.6 µM and 29.8 µM | [7] 54.5 µM | [9] 26.6 µM | [10] 30.6 µM | [16] 21.7 µM and 26.6 µM
inactive: [1] | [6] | [18] | [19] | [13]
49 µM (active) and inactive: [20]

COc1ccc(OC)c(C=O)c1
not listed: [5] | [8] | [9] | [11] | [18] | [19] | [20]
inactive: all other assays above

CC(C)C1CCC(Cc2ccc(Cl)cc2)C1(O)Cn1cncn1 (stereo unspecified)
inactive: [1] | [6] | [18] | [15]
active: [2] 24.1 µM | [3] 67.9 µM | [4] 67.9 µM | [17] 67.9 µM | [9] 3.4 µM | [12] 54.4 µM | [16] 48.1 µM

ClC1=C(Cl)[C@]2(Cl)[C@@H]3[C@@H](Cl)[C@@H](Cl)C[C@@H]3[C@@]1(Cl)C2(Cl)Cl
not listed: [11] | [18] | [19]
inactive: all other assays above

CN(CCCC(O)c1cccnc1)N=O (stereo unspecified)
not listed: [9] | [17]
inactive: all other assays above

CC(=O)OC1(c2ccccc2)CCN(CCc2ccccc2)CC1
active: [3] 70.3 µM
not listed: [4] | [5] | [6] | [7] | [16]
inactive: all other assays above

COc1cc(N)c(Cl)cc1C(=O)NC1CN2CCC1CC2 (stereo unspecified)
not listed: [5] | [6] | [13] | [17]
inactive: all other assays above

Nc1ccc(Cl)cc1C(=O)c1ccccc1
inactive: [1] | [6] | [18] | [19] | [8] | [10] | [11] | [12] | [20] | [13]
active: [2] 30.6 µM

ClCCN1CCOCC1
not listed: [5] | [17]
inactive: all other assays above

CC1(C)C(/C=C(\Cl)C(F)(F)F)C1C(=O)OC(C#N)c1cccc(Oc2ccccc2)c1 (stereo unspecified)
not listed: [5] | [6] | [9] | [11] | [16]
inactive: all other assays above

COc1cccc2c1C(=O)c1c(O)c3c(c(O)c1C2=O)C[C@@](O)(C(=O)CO)CC3OC1CC(N2CCOC(OC)C2)C(O)C(C)O1 (stereo partly specified)
active: [2] 0.168 µM | [3] 13.3 µM | [7] 10.6 µM | [10] 0.266 µM | [16] 0.168 µM
inactive: [1] | [5] | [17] | [6] | [18] | [12] | [20]
